In all, about 5,500 compounds went through this assay and about 2,000 (36%) were called active. Not shown: some 18% with an inconclusive outcome. This is one part of the list. Unmarked numbers belong to inactive results. Cut-off read from the data, not from the text of the source: active = normalized growth mostly below about 0.91 (no sharp cut-off); inconclusive = no clear call, values can overlap the other calls; inactive = mostly above about 0.92.

The nature of the experiment: chemical genetic growth profiling, strain panel (AID 1159580).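 Note: tested at 20 µM; growth read once vehicle control cultures reached saturation at 30 °C; 1 = growth at the plate median or of vehicle wells; lower values mean less growth of the strain.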 The note with it: S. cerevisiae deletion strains, growth OD.
The mark [1] stands for this setting: locus YAL040C, strain CLN3, stronger effect = lower value.
The mark [2] stands for this setting: locus YCL061C, strain MRC1 (second series), stronger effect = lower value.
Where [3] appears, read: locus YDR150W, strain NUM1, stronger effect = lower value.
Where [4] appears, read: locus YDR363W, strain ESC2, stronger effect = lower value.
Where [5] appears, read: locus YER002W, strain NOP16, stronger effect = lower value.
[6] abbreviates: locus YJR075W, strain HOC1, stronger effect = lower value.
Setting [7] is: locus YMR263W, strain SAP30, stronger effect = lower value.
Setting [8] is: locus YNL153C, strain GIM3, stronger effect = lower value.
[9] abbreviates: locus YNL175C, strain NOP13, stronger effect = lower value.
The mark [10] stands for this setting: locus YNL197C, strain WHI3, stronger effect = lower value.
[11] abbreviates: locus YNL224C, strain SQS1, stronger effect = lower value.
[12] abbreviates: locus YNL322C, strain KRE1, stronger effect = lower value.
The mark [13] stands for this setting: locus YOR083W, strain WHI5 (second series), stronger effect = lower value.
[14] abbreviates: locus YAL013W, strain DEP1, stronger effect = lower value.
[15] abbreviates: locus YPL055C, strain LGE1, stronger effect = lower value.
Where [16] appears, read: locus YPL241C, strain CIN2, stronger effect = lower value.

As for `O=C(c1ccc2c(c1)OCCO2)N1CCCCC1`, the normalized growth reads like this: under setting [1], 0.989; under setting [2], 0.991; under setting [3], 1.01; under setting [4], 1.06; under setting [5], 0.986; (locus YGR229C, strain SMI1, stronger effect = lower value) 1.01. For the same compound, the normalized growth reads like this: under setting [6], 1.03; under setting [7], 1; (locus YMR307W, strain GAS1, stronger effect = lower value) 1.01; under setting [8], 0.98; under setting [9], 0.992; under setting [10], 0.976. Besides, the normalized growth was 1 under setting [11], 1.02 under setting [12] and 0.993 under setting [13].

Consider `O=C(CCN1CCOCC1)c1ccc2c(c1)OCCO2`, for which the normalized growth reads like this: under setting [14], 0.979; (locus YBR229C, strain ROT2, stronger effect = lower value) 0.982; (locus YCL061C, strain MRC1, stronger effect = lower value) 1.01; (locus YDL101C, strain DUN1, stronger effect = lower value) 1.01; (locus YDL134C, strain PPH21, stronger effect = lower value) 0.836 (active); under setting [3], 1.01. For the same compound, the normalized growth is, setting by setting: (locus YEL061C, strain CIN8, stronger effect = lower value) 0.694 (active); (locus YGR078C, strain PAC10, stronger effect = lower value) 0.987; (locus YHR030C, strain SLT2, stronger effect = lower value) 0.51 (active); (locus YHR087W, strain rtc3, stronger effect = lower value) 0.988; (locus YJR043C, strain POL32, stronger effect = lower value) 0.996; under setting [6], 1.01. The normalized growth was 0.637 (active) (locus YLR039C, strain RIC1, stronger effect = lower value); 0.989 (locus YLR058C, strain SHM2 (second series), stronger effect = lower value); 0.259 (active) (locus YLR085C, strain ARP6, stronger effect = lower value); 0.703 (active) (locus YLR262C, strain YPT6, stronger effect = lower value); 0.802 (active) (locus YML094W, strain GIM5, stronger effect = lower value); 0.99 (locus YMR219W, strain ESC1, stronger effect = lower value). The normalized growth is 1 under setting [7]; 1.03 under setting [8]; 0.852 (locus YNL298W, strain CLA4 (second series), stronger effect = lower value); 0.968 under setting [12]; 0.787 (active) (locus YNR030W, strain Alg12, stronger effect = lower value); 0.708 (active) (locus YOL006C, strain TOP1, stronger effect = lower value). Besides, the normalized growth by setting is: under setting [15], 0.982; under setting [16], 0.769 (active); (locus YPR135W, strain CTF4, stronger effect = lower value) 0.737.

Regarding `O=C(OCCN1CCOCC1)C1(c2ccccc2)CCCCC1`, the normalized growth under setting [14] is 1.07; the normalized growth under setting [1] is 1.01; the normalized growth under setting [2] is 1; the normalized growth under setting [3] was 1.01; the normalized growth under setting [4] is 1; the normalized growth under setting [5] is 1.01. In addition, the normalized growth runs as follows: under setting [9], 1.01; under setting [10], 0.999; under setting [11], 0.996; under setting [12], 1.01; under setting [13], 1; under setting [15], 1.02. Besides, the normalized growth under setting [16] was 0.999.

Values taken from PubChem BioAssay AID1159580 (chemical genetic matrix, 2015).
